These results are taken from PubChem BioAssay (EPA / NIEHS).

Molecules are shown by their SMILES. Several values for one entry are separate records, joined by “and”; a condition that tells them apart may be missing. Identical values can stand only once. Some compounds were tested as several samples or in several runs, with calls that do not always agree. Activity calls are given as the source filed them. The calls were made as follows: active = hit-call score of the fitted dose curve at least 0.9, where 1 is the maximum; inactive = score below 0.9.

Read-out in this assay: Bcl-2 (BAX) gene, BAX (gene 581)
Kind of assay: LTEA_HepaRG_BAX: Life Technologies and Expression Analysis (LTEA) Assay for Bcl-2 (BAX) gene using HepaRG (AID 2283470). Conditions: mRNA level, 48 h; actives raise or lower the signal. The protocol: LTEA_HepaRG is a cell based, multiplexed-readout assay that uses HepaRG, a human liver cell line, with measurements taken at 48 hours after chemical dosing on a 96-well plate.LTEA_HepaRG_BAX is one of 102 assay component(s) measured in the LTEA HepaRG cell culture assay. It is a marker of Cell proliferation, survival, death.Data from the assay component LTEA_HepaRG_BAX was analyzed into 1 endpoint. This assay endpoint, LTEA_HepaRG_BAX, was analyzed with bidirectional fitting relative to DMSO as the negative control and baseline of activity. Using a type of inducible reporter, measures of mRNA induction for gain or loss-of-signal activity can be used to understand regulation of transcription factor activity. To generalize the intended target to other relatable targets, this assay endpoint is annotated to the cell cycle intended target family, where the subfamily is Cell proliferation, survival, death.
A total of 1060 chemcials from the ToxCast library were tested in eight-point concentration-response experiments. Cell culture and cytotoxicity assays were conducted at Thermo Fisher Scientific's Custom Services facility (Madison, WI). A single lot of human HepaRG cells (Thermo Fisher Scientific, Frederick, MD) was used for the cell culture experiments. 96-well format collagen type I coated plates of human HepaRG cells were prepared using established methods. Briefly, cryopreserved HepaRG cells were thawed, plated at a density of approximately 100,000 cells/well in HepaRG Thaw, Plate, and General Purpose media (HPRG770, Thermo Fisher Scientific), and incubated for 48 hours. 0.5% DMSO was selected as vehicle control to balance the requisite need of DMSO in HepaRG cultures to maintain differentiation (for example, baseline metabolism, proportions of hepatocytes vs. cholangiocytes), while enabling further hepatic receptor pathway activation (for example, PXR and CAR) in response to chemical exposure. 48 hours after plating, the culture medium was replaced with HepaRG Serum-Free Incudtion Media. Cells were exposed to each test chemical in duplicate and maintained in CO2 incubators for another 48 hours. Chemical plates were thawed to room temperature and 200x concentrations of treatment groups were prepared. 8-point conentration-reponse curves were made with the highest exposure at 100 uM, followed by half-log dilutions, all in 0.5% DMSO. Each test plate contained variouse controls, induction positive controls (1mM phenobarbital), cytotoxicity positive controls ([…] aflatoxin B1), vehicle controls (0.5% DMSO), and total lysis controls (0.5% DMSO). Cell morphology images were taken using an Essen IncuCyte FLR automated microscope, with six 96-well plates imaged in about 24 minutes. Images were captured and exported and JPEG files. Spent culture media was transfered to black-well plates for the LDH assay, and remaining media was sorted at -80 C for later use. Cells were treated with RLT buffer and frozen until shipped for gene expression analysis. Total RNA was isolated from the cell suspension in 75 uL of Buffer RLT (Qiagen, Germantown, MD 20874) by Quintiles/Expression Analysis (Durham, NC) using a custom isolation procedure. Total RNA from each plate well was transferred to a preamplification plate. Fluidigm's 96.96 Dynamic ArrayTM (Fluidigm, Amsterdam, the Netherlands) technology was used for gene expression analyses by quantitative reverse transcription polymerase chain reaction (qRT-PCR, performed by Quintiles/Expression Analysis, Durham, NC)89. Standard TaqManTM Assays (Applied Biosystems/ThermoFisher Scientific, Foster City, CA) were used to assess the expression of 93 genes selected based on their selectivity and sensitivity to important hepatic receptors known to be modulated by environmental chemicals; importance in human hepatocyte functionality; and hepatotoxicity. […]
For `O=C(O)C1(C(=O)Nc2ccc(Cl)cc2Cl)CC1`, the compound was classed as inactive.

`CCCCOCCOCCOCc1cc2c(cc1CCC)OCO2`: the compound was classed as inactive.

As for `Oc1ccc(C(c2ccc(O)cc2)C(Cl)(Cl)Cl)cc1`, the call was inactive.

On to `S=C(S)NCCNC(=S)S.[Mn+2].[S-]C([S-])=NCCN=C([S-])[S-].[Zn+2]`, for which the compound was classed as inactive; the AC50 is 2.35 µM (active) and 1.62 µM (active).

On to `CC(=O)S[C@@H]1CC2=CC(=O)CC[C@]2(C)[C@H]2CC[C@@]3(C)[C@@H](CC[C@@]34CCC(=O)O4)[C@H]12`, for which the compound was called inactive.

For the compound `c1ccc2[nH]c(-c3cscn3)nc2c1`, the compound was called inactive.

For the compound `CCSC(=O)N(CC(C)C)CC(C)C`, the call was inactive.

As for `CC(C)(C)[C@@H](O)[C@@H](Cc1ccc(Cl)cc1)n1cncn1`, the result was inactive.

Regarding `COC(=O)CSc1cc(N=c2sc(=O)n3n2CCCC3)c(F)cc1Cl`, the call was inactive.

As to `CC(=O)[C@H]1CC[C@H]2[C@@H]3CCC4=CC(=O)CC[C@]4(C)[C@H]3CC[C@]12C`, the concentration at half-maximal activity (AC50) is 27 µM (active).

On to `CCOC(=O)c1ccc(O)cc1`, for which the call was inactive.

For `CCN(Cc1c(F)cccc1Cl)c1c([N+](=O)[O-])cc(C(F)(F)F)cc1[N+](=O)[O-]`, the outcome was inactive.

Take `CCNc1nc(N)nc(Cl)n1`: the compound was called inactive.

In the case of `S=C([S-])NCCNC(=S)[S-].[Mn+2]`, the result was inactive.

Regarding `CCCN(CCC)c1c([N+](=O)[O-])cc(C(F)(F)F)c(N)c1[N+](=O)[O-]`, the result was inactive.

On to `O=C(c1ccc(O)cc1O)c1ccc(O)cc1O`, for which the outcome was inactive.

In the case of `CCOC(=O)C(C)Oc1ccc(Oc2cnc3cc(Cl)ccc3n2)cc1` (stereo not given), the compound was called inactive.

Turning to `C#C[C@]1(O)CC[C@H]2[C@@H]3CCC4=CC(=O)CC[C@@H]4[C@H]3CC[C@@]21CC`, the call was inactive.

`CCCCCCC(C)OC(=O)COc1nc(F)c(Cl)c(N)c1Cl` (stereo not given): the call was inactive.

Turning to `COCCO`, the compound was classed as inactive.

`CCC(C)OC(=O)N1CCCCC1CCO` (stereo not given): the call was inactive.

With `O=C(c1ccccc1)C1CCCCC1`, the compound was called inactive.

Take `CCN(CC)C(=O)c1cccc(C)c1`: the compound was classed as inactive.

Consider `c1ccc(Nc2ccccc2)cc1`, for which the call was inactive.

For the compound `COC(=O)c1ccc(I)cc1S(=O)(=O)NC(=O)Nc1nc(C)nc(OC)n1`, the compound was called inactive.

Consider `CCCCCOC(=O)COc1cc(N2C(=O)C3=C(CCCC3)C2=O)c(F)cc1Cl`, for which the call was inactive.

As for `CCOC(=O)COc1cc(-n2ncc(C(F)(F)F)c(C)c2=O)c(F)cc1Cl`, the result was inactive.

For the compound `CCCOC(=O)c1ccc(C(=O)OCCC)nc1`, the result was inactive.

In the case of `C#CCOC(=O)[C@@H](C)Oc1ccc(Oc2ncc(Cl)cc2F)cc1`, the outcome was inactive.

On to `CC1(C)C(C=C(Cl)Cl)C1C(=O)OCc1cccc(Oc2ccccc2)c1` (stereo not given), for which the result was inactive.

Consider `CCCN(CCC)C(=O)SCC`, for which the compound was called inactive.

Turning to `COc1c(Cl)ccc(Cl)c1C(=O)O`, the result was inactive.

With `CC(C)(c1ccc(O)cc1)c1ccc(O)cc1`, the call was inactive.

For the compound `N#CSCSc1nc2ccccc2s1`, the compound was classed as inactive.

In the case of `C=CCOC(Cn1ccnc1)c1ccc(Cl)cc1Cl` (stereo not given), the AC50 was 33.9 µM (active).

Consider `Cc1nn(C)c(Oc2ccccc2)c1C=NOCc1ccc(C(=O)OC(C)(C)C)cc1`, for which the concentration at half-maximal activity (AC50) is 22.2 µM (active).

For the compound `CCCCC(CC)CN1C(=O)C2C3C=CC(C3)C2C1=O` (stereo not given), the compound was classed as inactive.

For the compound `CN(C)C(=O)Nc1ccc(Cl)c(Cl)c1`, the call was inactive.

Take `O=C(O)c1ccccc1`: the call was inactive.
